Hits are enriched below; roughly 19% of the tested compounds scored in any of these assays.
DT40 TDP1 CPT: DT40-hTDP1 cell growth loss with CPT. 420,000 tested, 12% active. chicken DT40 Tdp1-/-;hTDP1 cells + 20 nM CPT, ATP luminescence, 48 h. Potency, µM (titrated, usually from 46.2 µM), hits mostly inhibitors. AID 686979; also: nearly all actives have a fitted effect of over 55% in size
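Cell growth measured by CellTiter-Glo luminescence after a minimum 48 h, 37 C compound exposure with 20 nM CPT in Tdp1-knockout DT40 cells stably expressing hTDP1, seeded 400/well; qHTS titration format.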
IL-1B inflam inh: blocks inflammasome-driven IL-1 beta release | THP-1 LPS/ATP IL-1B secretion, AlphaLISA, 16 h; stronger effect = lower value | activity change, % at 57.5 µM | 360,000 tested, 4.7% active; in the data active = activity change below about -50%; inconclusive = mostly about -30% to -49%
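Secreted IL-1B measured by AlphaLISA bead assay after 16 h compound exposure of THP-1 cells; compounds (final up to 57.5 uM) added 1 h before LPS (250 ng/mL) and ATP (1.25 mM) stimulation; lower signal means less secretion.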
HepG2 viability: HepG2 cytotoxicity, counter-screen for TGF-b inhibitors | HepG2 CAGA-GFP viability, ATP luminescence, 18 h | Potency, µM (titrated, usually from 46.1 µM), usual class: cytotoxic | 410,000 tested, 0.76% active | AID 588856
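CellTiter-Glo luminescence gave cytotoxicity after 18 hours at 37 degrees C. The cells were HepG2 CAGA-GFP in 1% FBS DMEM, stimulated with 500 pg/mL TGF-beta after compound addition. %Activity was normalised to no-cell wells (complete cell-killing) and DMSO (no toxicity), and curves were fitted and classified.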
TDP1 block: blocks human tyrosyl-DNA phosphodiesterase 1 | AID 485290 | 350,000 tested, 0.28% active | Potency, µM (doses to about 130 µM), hits mostly inhibitors | recombinant TDP1, AlphaScreen DNA substrate cleavage; also: nearly all actives have a fitted effect of over 40% in size
Target sequence (Q9NUW8 whole entry, looked up): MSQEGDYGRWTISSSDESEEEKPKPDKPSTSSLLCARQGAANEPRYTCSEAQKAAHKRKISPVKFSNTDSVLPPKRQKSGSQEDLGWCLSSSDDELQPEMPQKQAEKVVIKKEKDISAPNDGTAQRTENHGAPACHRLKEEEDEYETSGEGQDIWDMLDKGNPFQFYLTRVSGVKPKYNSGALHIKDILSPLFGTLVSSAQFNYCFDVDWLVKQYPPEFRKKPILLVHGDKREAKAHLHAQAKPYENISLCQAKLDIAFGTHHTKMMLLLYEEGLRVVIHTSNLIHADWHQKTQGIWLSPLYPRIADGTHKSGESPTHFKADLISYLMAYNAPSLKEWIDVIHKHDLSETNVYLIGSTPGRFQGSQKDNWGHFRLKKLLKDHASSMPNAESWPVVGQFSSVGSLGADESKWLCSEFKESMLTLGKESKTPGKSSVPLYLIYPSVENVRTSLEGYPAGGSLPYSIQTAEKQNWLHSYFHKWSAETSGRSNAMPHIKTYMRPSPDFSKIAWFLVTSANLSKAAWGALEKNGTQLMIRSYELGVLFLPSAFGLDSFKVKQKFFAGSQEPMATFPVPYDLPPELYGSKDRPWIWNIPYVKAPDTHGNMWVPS
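E. coli-derived human Tdp1, 1 nM final. Cpd preinc 15 min RT; substrate 15 nM final, 5 min RT; AS bead mix 10 ug/ml final, 10 min RT. Signal loss = tyrosine-FITC cleavage. No-enzyme wells = max signal.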
TDP1 cell noCPT: qHTS for Inhibitors of human tyrosyl-DNA phosphodiesterase 1 (TDP1): qHTS in cells in absence of CPT | DT40 Tdp1-/- hTDP1 cells, no CPT, ATP luminescence, 48 h | 420,000 tested, 15% active | Potency, µM (doses to about 46.2 µM), hits mostly inhibitors; also: nearly all actives have a fitted effect of over 55% in size
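Growth kinetics read by CellTiter-Glo luminescence after ≥48 hr at 37 °C. Cells: DT40 Tdp1-/- stably carrying human TDP1, 400 per well, compound exposure in the absence of CPT (DMSO vehicle).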
TGFb SMAD3 inh: blocks TGF-b signaling | 410,000 tested, 1.2% active | Potency, µM (titrated, usually from 46.1 µM), usual class: inhibitors | HepG2 CAGA-GFP TGF-b/SMAD3 reporter, GFP fluorescence, 18 h; TGF-beta stimulated, 500 pg/mL final; also: nearly all actives have a fitted effect of over 65% in size
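First, reporter cells (HEPG2 CAGA-GFP) rested 2 h at 37 degrees C. Next, compounds were pinned in and TGF-beta added to 500 pg/mL final. After 18 h, GFP was imaged per cell and summed per well.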
Numbers stand for hits; n = inactive; u = inconclusive; x = no result given; [ ] = remark or other dose. Unless noted, calls follow the shape of the dose curve; as a rule, active = well fitted curve in the direction sought with a large enough effect; inconclusive = small, poorly fitted or top-dose-only effect, or another doubt; inactive = no such curve, though single readings can be large; an effect the other way counts as inactive or inconclusive.

SMILES	DT40 TDP1 CPT	IL-1B inflam inh	HepG2 viability	TDP1 block	TDP1 cell noCPT	TGFb SMAD3 inh
COc1ccc(C)c2sc(NC(=O)c3ccc(S(=O)(=O)N4CCCCC4)cc3)nc12	n	x	n	n	n	n
C=CCNc1nc(NCc2ccc(NC(C)=O)cc2)c2sc(-c3ccccc3)cc2n1	8.2µM	u	11.2µM	x	9.2µM	u
COC(=O)C[C@@H]1CC[C@H](NC(=O)Nc2cccc(F)c2)[C@@H](CO)O1	n	n	x	x	n	x
CCCNC(=O)c1ccc(-n2c(-c3ccccc3)cc3c2CCCCC3)cc1	18µM	x	n	n	21µM	n
Cc1ccc(NC(=O)c2c(C)oc3ncnc(N4CCCCC4)c23)c(C)c1	18µM	x	n	n	u	u
COC(=O)[C@@]12CCCN1[C@H](c1ccc(-c3ccc4c(c3)OCO4)cc1)[C@H]1C(=O)N(C)C(=O)[C@H]12	u	n	n	n	u	n
COc1ccccc1C(=O)OC(C)CN1CCN(C)CC1 (centres undefined)	n	n	n	n	n	n
Fc1cccc(F)c1/C=N/NC(=S)Nc1cccnc1	u	n	n	n	n	n
CC(=O)c1c(C)[nH]c(C(=O)OCC(=O)Nc2ccc(Cl)cc2[N+](=O)[O-])c1C	3.7µM	n	n	n	1.8µM	n
COc1ccc(NC(=O)C2Cc3c(-c4ccncc4)ccnc3O2)cc1OC (centres undefined)	u	n	n	x	u	n
N#Cc1ccccc1Cn1c(=O)n(-c2cccc(C(F)(F)F)c2)c(=O)c2sccc21	u	x	n	n	n	n
Cc1ccc2c(c1)cc(CN(Cc1ccco1)C(=O)COc1ccccc1)c1nnnn12	u	u	n	n	23.1µM	n
COC(=O)N1CCCCC1c1cc(C(=O)NCc2ccccc2)no1 (centres undefined)	n	n	n	x	n	n
COc1ccccc1NC(=O)C(=O)NNS(=O)(=O)c1ccc2ccccc2c1	23µM	n	n	n	26µM	u
CC1CCCC(C)N1S(=O)(=O)c1ccc(Cl)cc1 (centres undefined)	n	n	n	n	u	n
CCOC(=O)c1ccccc1NS(=O)(=O)c1c(-c2ccc(C)cc2)csc1C(=O)OC	6.51µM	x	n	n	5.8µM	u
O=C(NCC1CCCCC1)c1cc(-c2cc(F)ccc2OCC2CCCO2)n[nH]1 (centres undefined)	18µM	-56	n	x	u	n
CCN(Cc1ccc(Br)s1)C(=O)CSc1nnc(C2CC2)n1C1CC1	n	n	n	x	n	n
COc1ccc(/C=C2\CCCC(C(=O)C(F)(F)F)=C2O)cc1OC	x	x	x	n	x	x
COc1ccc(CN(CCC(c2ccccc2)C2CCOC(C)(C)C2)C(C)=O)cc1 (centres undefined)	u	u	n	n	18µM	u
Cc1onc(-c2ccccc2)c1C(=O)O/N=C(\N)c1ccc([N+](=O)[O-])o1	16µM	n	13µM	n	15µM	13µM
COCCCNC(=O)/C(C#N)=C/c1c(N2CCN(c3ccccc3)CC2)nc2ccccn2c1=O	u	n	n	x	15µM	n
FC(F)(F)c1cc(CCN2CCNC[C@@H]2CC2CCCCC2)cc(C(F)(F)F)c1	23µM	-101	n	n	u	u
O=Cc1ccccc1Oc1ccccc1	u	n	n	n	12µM	n
Cc1ccnc(NC(c2ccccn2)c2c(C)[nH]c3ccccc23)c1 (centres undefined)	u	-106	n	n	u	u
SMILES	DT40 TDP1 CPT	IL-1B inflam inh	HepG2 viability	TDP1 block	TDP1 cell noCPT	TGFb SMAD3 inh
COc1cc(OC)c2nc(-c3cc4c(c(OC)c3)OCCN(C(=O)C(C)c3n[nH]c(=O)c5ccccc35)C4)cc(C)c2c1 (centres undefined)	n[9.04 µM]	x	x	x	n	x
Cc1cc(C)c(NC(=O)C(C)Sc2nc3ccc(N4C(=O)c5ccccc5C4=O)cc3s2)c(C)c1 (centres undefined)	u	n	n	n	35.5µM	n
Cc1ccsc1C(=O)N1CCN(c2ncc(C(F)(F)F)cc2Cl)CC1	12µM	n	n	x	15µM	n
Cc1ccc2[nH]c(CNC(=O)c3ccccc3F)cc2c1	n	n	n	n	n	n
COc1ccc(NC(=O)c2nc[nH]c2C(=O)N[C@@H](CC(C)C)C(=O)OC(C)(C)C)cc1	u	n	n	n	u	u
COc1ccc(N2CCN(c3ncnc4c3[nH]c3ccccc34)CC2)cc1	3.7µM	n	n	n	2.3µM	n
CCOC(=O)C1=C(c2ccccc2)N=c2s/c(=C\c3cccc(O)c3)c(=O)n2C1c1cccs1 (centres undefined)	u	-75	14µM	n	26µM	u
CCCCN(CC)CCCNC(=O)C1CCN(c2nc3ccc(CC)cc3s2)CC1	11.6µM	x	n	n	13µM	x
O=c1c2ccccc2oc2nc(-c3ccco3)n(Cc3ccccc3)c(=O)c12	u	n	n	n	21µM	n
COc1ccc(Cl)cc1Nc1nc(N)c2ccccc2n1	u	-89.4	n	x	u	n
Nc1nc(C(F)(F)F)cc(=O)n1N	n	n	n	n	n	n
CCN1CCCC1Cn1c(-c2ccccc2)nc2c(NCCOC)nc(C)nc21 (centres undefined)	x	x	x	n	x	x
Cc1ccc2sc(N(CCCN(C)C)C(=O)c3ccc(S(=O)(=O)N4CCc5ccccc5C4)cc3)nc2c1C	4.61µM	-82.4	n	n	4.11µM	n
CCCCNc1c2c3c(cccc3n(C)c1=O)C(=O)c1ccccc1-2	u	n	n	x	18µM	n
COc1ccc(C(=O)/C=C/C(=O)N(CC(=O)NC2CCCCC2)Cc2ccc(F)cc2)c(O)c1	5.2µM	-98	n	n	4.6µM	n
Cc1c(C(=O)Nc2ccncc2)oc2ccccc12	20.6µM	n	n	n	20.6µM	n
Cc1cccc(C)c1Nc1oc(-c2ccccc2)nc1-c1ccccc1	x	x	x	n	x	x
CCOC(=O)Cc1csc(NC(=O)Nc2ccc(Cl)cc2)n1	21µM	n	n	n	16µM	n
CCCC[C@@H]1Cc2[nH][nH]c(=O)c2[C@H](c2cccc3ccccc23)O1	n	n	x	x	n	x
Cc1cc(C)cc(NC(=S)NCc2ccc3c(c2)OCO3)c1	u	n	n	x	u	n
Cc1ccc(Nc2ncnc3c2cnn3-c2ccc(C)cc2)cc1	n	x	n	n	u	n
CCNC(=S)Nc1ccc(Oc2ccccc2)cc1	u	n	n	x	18.4µM	n
CCCNC(=O)C1(C)CCN(C(=O)c2ccc(OC)cc2OC)C1 (centres undefined)	n	n	n	x	n	n
CC1CCc2[nH]c3ccc(C(=O)N(C)CC(=O)Nc4ccccc4C(F)(F)F)cc3c2C1 (centres undefined)	u	n	n	x	u	u
CCOc1cccc(C(=O)N(Cc2ccc(F)cc2)Cc2ccco2)c1	23.1µM	x	n	n	16.4µM	n
COC(=O)C1=C(c2ccccc2)c2ccccc2S(=O)(=O)N1CC(=O)Nc1ccc(OC)cc1OC	n	x	n	n	u	n
